Our source for the cytotoxicity call values is the antibiotic and cytotoxicity screens of Wong et al. (2023).

In all, about 39,000 compounds went through this assay and about 3,300 (8.5%) were called active. Shown is part of a subset that was picked to be rich in actives.

The subject of the assay is HepG2. Description: cytotoxicity call (relative viability < 0.9). Particulars: 10 µM.
Regarding `CC(C)NC(=O)Nc1ccc2c(c1)CC(=O)N([C@@H](C)CO)C[C@H](C)[C@H](CN(C)Cc1ccc(Oc3ccccc3)cc1)O2`, the cytotoxicity call is “inactive”.

For the molecule `CCC(=O)O[C@H]1[C@@H]2CC3=C4CC(=O)O[C@@H](c5ccoc5)[C@]4(C)CC[C@@H]3[C@@](C)(C2=O)[C@@H](CC(=O)OC)C1(C)C`, the cytotoxicity call was “inactive”.

As to `CN1[C@@H]2Cn3c(ccc(-c4ccccc4)c3=O)[C@H]1[C@@H](C(=O)NCCCN1CCOCC1)[C@@H]2CO`, the cytotoxicity call is “inactive”.

Turning to `COc1ccc(S(=O)(=O)Nc2ccc3c(c2)C(=O)N([C@H](C)CO)C[C@@H](C)[C@H](CN(C)Cc2ccc(Cl)c(Cl)c2)OCCCC[C@@H](C)O3)cc1`, the cytotoxicity call is “active”.

`C=CC[C@@H](CC(=O)N[C@H](CO)Cc1ccccc1)C(=O)NCCOC(=O)[C@@H](CC=C)CC(=O)OC(C)(C)C`: the cytotoxicity call was “inactive”.

Consider `Cc1noc(C)c1NC(=O)N(C)C[C@@H]1OCCCC[C@@H](C)Oc2ccc(NC(=O)C3CCCCC3)cc2C(=O)N([C@@H](C)CO)C[C@H]1C`, for which the cytotoxicity call is “inactive”.

Turning to `C[C@@H]1CN([C@@H](C)CO)C(=O)c2cccc(NC(=O)c3ccc(-c4nccs4)cc3)c2O[C@H]1CN(C)Cc1ccc(C(F)(F)F)cc1`, the cytotoxicity call is “inactive”.

Take `C[C@@H]1CN([C@H](C)CO)C(=O)c2cccc(NC(=O)Nc3ccc(C(F)(F)F)cc3)c2O[C@H]1CN(C)C(=O)Nc1cccc2ccccc12`: the cytotoxicity call was “active”.

Take `C=CC(=O)Nc1cccc(C)c1Nc1ncc2cc(-c3c(Cl)c(OC)cc(OC)c3Cl)ccc2n1`: the cytotoxicity call is “active”.

Regarding `C[C@@H]1CN([C@H](C)CO)C(=O)c2cc(C#CCc3ccccc3)cnc2O[C@H]1CN(C)C(=O)C1CCOCC1`, the cytotoxicity call was “inactive”.

With `Cc1ccc(Oc2ccc(CN)cc2)cc1`, the cytotoxicity call was “active”.

Regarding `C[C@@H]1CN([C@@H](C)CO)C(=O)Cc2cc(NS(=O)(=O)c3ccccc3)ccc2O[C@H]1CN(C)Cc1ccc(Oc2ccccc2)cc1`, the cytotoxicity call was “inactive”.

For `COc1ccccc1C#Cc1cnc2c(c1)C(=O)N([C@H](C)CO)C[C@H](C)[C@@H](CN(C)S(=O)(=O)c1cn(C)cn1)O2`, the cytotoxicity call is “inactive”.

Regarding `C[C@H]1CN([C@@H](C)CO)C(=O)c2cc(NS(=O)(=O)c3cccs3)ccc2O[C@@H]1CN(C)Cc1ccc(Oc2ccccc2)cc1`, the cytotoxicity call was “inactive”.

`O=c1[nH]snc1N1CCCCC1`: the cytotoxicity call is “inactive”.

In the case of `COC(=O)[C@@H](Cc1ccc(-n2cc(COc3ccccc3/C=C(C)/C=C/C(=O)NO)nn2)cc1)N1CC2=C[C@H](C3CC3)n3c(=O)n(C)c(=O)n3[C@@H]2[C@H]1[C@H](O)Cc1ccccc1`, the cytotoxicity call is “inactive”.

As for `Cc1ccc(S(=O)(=O)N(C)C[C@@H]2OCCCC[C@H](C)Oc3ccc(NS(C)(=O)=O)cc3C(=O)N([C@@H](C)CO)C[C@H]2C)cc1`, the cytotoxicity call is “inactive”.

In the case of `C[C@@H]1CN([C@H](C)CO)C(=O)c2cccc(NS(=O)(=O)c3cccs3)c2O[C@H]1CN(C)S(=O)(=O)c1ccccc1`, the cytotoxicity call was “inactive”.

Regarding `C[C@H](CO)N1C[C@H](C)[C@@H](CN(C)C(=O)Cc2ccncc2)Oc2cc(C#CC3(O)CCCC3)ccc2S1(=O)=O`, the cytotoxicity call is “inactive”.

Turning to `C[C@H](CO)N1C[C@H](C)[C@@H](CN(C)Cc2ccc(C(=O)Nc3ccccc3N)cc2)Oc2c(NC(=O)c3ccc(-c4nccs4)cc3)cccc2C1=O`, the cytotoxicity call is “inactive”.

In the case of `Cc1cc(=O)n2nc(S(C)(=O)=O)nc2[nH]1`, the cytotoxicity call is “inactive”.

For the molecule `CCC(=O)Nc1ccc2c(c1)OC[C@H](C)N(C(=O)CN1CCOCC1)C[C@H](C)[C@@H](OC)CN(C)C2=O`, the cytotoxicity call is “inactive”.

In the case of `COc1ccccc1S(=O)(=O)N(C)C[C@H]1Oc2ncc(Br)cc2C(=O)N([C@@H](C)CO)C[C@H]1C`, the cytotoxicity call is “inactive”.

In the case of `C[C@@H]1CCCCO[C@H](CN(C)S(=O)(=O)c2ccc(Cl)cc2)[C@@H](C)CN([C@@H](C)CO)C(=O)c2cc(NS(=O)(=O)c3ccccc3)ccc2O1`, the cytotoxicity call is “inactive”.

Consider `C[C@H](CO)N1C[C@H](C)[C@H](CN(C)C(=O)Nc2ccnc(N3CCOCC3)c2)OCc2cnnn2CCCC1=O`, for which the cytotoxicity call is “inactive”.

`C[C@@H]1CCCCO[C@@H](CN(C)Cc2ccc(C(F)(F)F)cc2)[C@H](C)CN([C@@H](C)CO)C(=O)c2cc(NC(=O)c3ccccc3)ccc2O1`: the cytotoxicity call was “inactive”.

As to `C[C@H](CO)N1C[C@H](C)[C@H](CN(C)S(=O)(=O)c2ccc(F)cc2)Oc2ccc(NC(=O)Cn3cnnn3)cc2C1=O`, the cytotoxicity call is “inactive”.

Turning to `C[C@H](CO)N1C[C@H](C)[C@H](CN(C)Cc2ccc(Cl)c(Cl)c2)Oc2c(NC(=O)Nc3ccc(C(F)(F)F)cc3)cccc2C1=O`, the cytotoxicity call is “inactive”.

For `C[C@@H]1CCCCO[C@@H](CN(C)Cc2ccc(Cl)c(Cl)c2)[C@H](C)CN([C@H](C)CO)C(=O)c2cc(NS(=O)(=O)c3ccc(Cl)cc3)ccc2O1`, the cytotoxicity call was “active”.

Turning to `CCC(=O)c1ccc(O)cc1`, the cytotoxicity call was “inactive”.

With `CC(C)(C)OC(=O)NCCOCCOCCOc1ccc(N(C(=O)CCl)[C@@H](C(=O)NCCc2ccccc2)c2cccs2)cc1Cl`, the cytotoxicity call was “active”.

Take `COc1ccc(S(=O)(=O)Nc2ccc3c(c2)C(=O)N([C@@H](C)CO)C[C@H](C)[C@@H](CN(C)C(=O)Nc2ccc(C(F)(F)F)cc2)OCCCC[C@@H](C)O3)cc1`: the cytotoxicity call is “active”.

As for `COc1ccc(S(=O)(=O)N(C)C[C@H]2Oc3ccc(NC(=O)CCCN(C)C)cc3C(=O)N([C@H](C)CO)C[C@@H]2C)cc1`, the cytotoxicity call is “inactive”.

As to `CCCc1ccc2c(c1)CNCCC2`, the cytotoxicity call was “inactive”.

On to `C[C@@H]1CN([C@@H](C)CO)C(=O)c2c(c3ccccc3n2C)-c2ccccc2CO[C@H]1CN(C)Cc1ccc2c(c1)OCCN2C`, for which the cytotoxicity call is “active”.

Consider `C[C@@H]1CN([C@H](C)CO)C(=O)c2cc(C#Cc3cccc(F)c3)cnc2O[C@@H]1CN(C)Cc1ccccn1`, for which the cytotoxicity call is “inactive”.

As to `CC(C)NC(=O)N(C)C[C@@H]1Oc2ccc(NS(=O)(=O)c3ccccc3)cc2C(=O)N([C@@H](C)CO)C[C@H]1C`, the cytotoxicity call was “inactive”.

Regarding `C[C@@H]1CCCCO[C@H](CN(C)C(=O)Nc2ccc(C(F)(F)F)cc2)[C@@H](C)CN([C@H](C)CO)C(=O)c2cc(NS(=O)(=O)c3ccc(Cl)cc3)ccc2O1`, the cytotoxicity call was “inactive”.

As for `C[C@H]1CCCCO[C@H](CN(C)C(=O)Nc2ccc(C(F)(F)F)cc2)[C@@H](C)CN([C@@H](C)CO)C(=O)c2cc(NS(=O)(=O)c3cn(C)cn3)ccc2O1`, the cytotoxicity call was “inactive”.

As to `COc1ccccc1C#Cc1cnc2c(c1)C(=O)N([C@@H](C)CO)C[C@@H](C)[C@H](CN(C)S(=O)(=O)c1cn(C)cn1)O2`, the cytotoxicity call was “active”.

Consider `CC(C)(C)[S@@](=O)N1Cc2cc(C(=O)NCc3ccc4c(c3)OCO4)nc(-c3cccc(-c4cccnc4)c3)c2[C@H]1CCO`, for which the cytotoxicity call was “inactive”.

On to `CC(=O)N1CCO[C@H]2CCN(C(=O)c3ccn(C)n3)C[C@H]21`, for which the cytotoxicity call was “inactive”.

With `C[C@@H]1CN([C@@H](C)CO)S(=O)(=O)c2ccc(-c3ccc(F)cc3)cc2O[C@H]1CN(C)C(=O)C1CCOCC1`, the cytotoxicity call is “inactive”.

For the molecule `C[C@@H]1CN([C@@H](C)CO)C(=O)Cc2cc(NC(=O)CCCCCC(=O)Nc3ccccc3N)ccc2O[C@H]1CN(C)Cc1ccc(-c2ccccc2)cc1`, the cytotoxicity call was “inactive”.

On to `C[C@H]1CN([C@@H](C)CO)C(=O)c2cccc(NC(=O)Nc3ccc(C(F)(F)F)cc3)c2O[C@H]1CN(C)CC1CCCCC1`, for which the cytotoxicity call was “active”.

With `O=C1C[C@]2(c3ccc([N+](=O)[O-])cc3)C(=O)N(CC(F)(F)F)c3cc(CO)ccc3[C@H]2N1CC12CC3CC(CC(C3)C1)C2`, the cytotoxicity call was “inactive”.

For `C[C@H](CO)N1C[C@H](C)[C@@H](CN(C)C(=O)Cc2ccccc2)OCCCC[C@H](C)Oc2ccc(NS(=O)(=O)c3cccs3)cc2C1=O`, the cytotoxicity call was “inactive”.

Turning to `COc1ccccc1C(=O)Nc1ccc2c(c1)C(=O)N(C)[C@@H]1CC[C@H](CC(=O)NCCc3ccncc3)O[C@H]1CO2`, the cytotoxicity call was “inactive”.

Take `COc1ccc(CN(C)C[C@H]2OCCCC[C@@H](C)Oc3ccc(NC(=O)c4ccncc4)cc3C(=O)N([C@H](C)CO)C[C@@H]2C)cc1`: the cytotoxicity call is “inactive”.

`Cn1cnc(S(=O)(=O)N2C[C@@H](O)COC[C@@H]3O[C@H](CC(=O)NCc4cc(F)cc(F)c4)CC[C@H]32)c1`: the cytotoxicity call was “inactive”.

`CNC[C@@H]1OCCCC[C@H](C)Oc2ccc(NC(=O)Nc3ccc(C(F)(F)F)cc3)cc2C(=O)N([C@@H](C)CO)C[C@H]1C`: the cytotoxicity call is “inactive”.

In the case of `COc1ccccc1C#Cc1ccc2c(c1)O[C@@H](CN(C)Cc1ccncc1)[C@@H](C)CN([C@H](C)CO)S2(=O)=O`, the cytotoxicity call was “inactive”.

As for `COc1ccc(S(=O)(=O)Nc2ccc3c(c2)C(=O)N([C@@H](C)CO)C[C@H](C)[C@H](CN(C)Cc2ccc4c(c2)OCO4)OCCCC[C@H](C)O3)cc1`, the cytotoxicity call is “inactive”.

In the case of `COc1ccc([Si](C)(C)[C@@H]2[C@@H](CCn3cc([C@H](O)c4ccccc4)nn3)O[C@]3(C(=O)N(Cc4ccc(N5C(=O)c6cccc7cccc5c67)cc4)c4ccccc43)[C@H]2C)cc1`, the cytotoxicity call is “active”.

With `COCC(=O)Nc1ccc2c(c1)[C@@H]1C[C@@H](CC(=O)N3CCOCC3)O[C@H](CO)[C@@H]1O2`, the cytotoxicity call was “inactive”.

Consider `C[C@@H]1CCCCO[C@@H](CN(C)C(=O)Cc2ccccc2)[C@@H](C)CN([C@@H](C)CO)C(=O)c2cc(NC(=O)Nc3ccc4c(c3)OCO4)ccc2O1`, for which the cytotoxicity call was “inactive”.

With `C[C@H](CO)N1C[C@H](C)[C@H](CN(C)Cc2ccc(Oc3ccccc3)cc2)Oc2ccc(NS(=O)(=O)c3ccc(F)cc3)cc2CC1=O`, the cytotoxicity call is “active”.

With `N#C[C@H]1N[C@H](CO)[C@H]1c1ccccc1`, the cytotoxicity call was “inactive”.

In the case of `O=C(N[C@H]1CC[C@H](CCNS(=O)(=O)c2ccccc2)O[C@@H]1CO)c1cnccn1`, the cytotoxicity call was “inactive”.

Regarding `C[C@H]1CCCCO[C@@H](CN(C)S(=O)(=O)c2ccc(F)cc2)[C@@H](C)CN([C@@H](C)CO)C(=O)c2cc(NC(=O)Nc3cccc4ccccc34)ccc2O1`, the cytotoxicity call was “inactive”.

Regarding `CCS(=O)(=O)NCc1nccc(N(C)C)n1`, the cytotoxicity call was “inactive”.

Take `CCS(=O)(=O)N1CC[C@]2(CC1)CN([C@@H](CO)c1c2c2ccc(cc2n1C)OC)C(=O)c1cccc(c1)F`: the cytotoxicity call is “inactive”.

As to `CCc1c(C(=O)OC)nnc2cc(C)nn12`, the cytotoxicity call was “inactive”.

`Cc1ccc(S(=O)(=O)Nc2ccc3c(c2)C(=O)N([C@@H](C)CO)C[C@@H](C)[C@H](CN(C)C(=O)NC2CCCCC2)OCCCC[C@@H](C)O3)cc1`: the cytotoxicity call is “active”.

With `C[C@@H]1CCCCO[C@H](CN(C)Cc2ccc(C(=O)O)cc2)[C@@H](C)CN([C@H](C)CO)C(=O)c2cc(NC(=O)c3ccccc3)ccc2O1`, the cytotoxicity call was “inactive”.

For the molecule `C[C@@H]1CCCCO[C@@H](CN(C)Cc2ccc(C(F)(F)F)cc2)[C@H](C)CN([C@@H](C)CO)C(=O)c2cc(NS(=O)(=O)c3ccc(Cl)cc3)ccc2O1`, the cytotoxicity call is “active”.
